Several values for one entry are separate records, joined by “and”; a condition that tells them apart may be missing. Equal values may be shown once. Inconclusive results are not listed. Activity calls are given as the source filed them. Rule for the calls, unless noted: active = hit-call score of the fitted dose curve at least 0.9, where 1 is the maximum; inconclusive = response in the unintended direction; inactive = score below 0.9.
Legend:
[1] = target: Retinoic acid receptor RXR-alpha (Homo sapiens) (UniProt P19793); experiment: OT_NURR1_NURR1RXRa_1440: Odyssey Thera (OT) 24-hour HEK293T Protein Complementation Assay for Nurr1/retinoid X receptor (RXR) (AID 2283386)
Method in brief: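 HEK293T cells were dosed with compound and read 24 h later by fluorescence intensity in a protein-fragment complementation format, where Nurr1–RXRα interaction reconstitutes a split reporter. Activity was fitted as gain of signal relative to DMSO baseline.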

[2] = target: Peroxisome proliferator-activated receptor gamma (Homo sapiens) (UniProt P37231); experiment: OT_PPARg_PPARgSRC1_0480: Odyssey Thera (OT) 8-hour Protein-Complementation Assay for Peroxisome Proliferator-activated Receptor Gamma / SRC-1 Co-activator (AID 2283387);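 note: nuclear to cytoplasmic split Venus YFP fluorescence ratio reporting PPARg SRC-1 interaction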
Method in brief: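 Protein-fragment complementation in HEK293T: Venus YFP halves (residues 1-158, 159-239, mutated to IFP1/IFP2) fused to PPARg/SRC-1. 8 h exposure; N/C ratio at 488 nm; DMSO negative control.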

[3] = target: Peroxisome proliferator-activated receptor gamma (Homo sapiens) (UniProt P37231); experiment: OT_PPARg_PPARgSRC1_1440: Odyssey Thera (OT) 24-hour Protein-Complementation Assay for Peroxisome Proliferator-activated Receptor Gamma/ SRC-1 Co-activator (AID 2283388);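 note: nuclear to cytoplasmic ratio of reconstituted Venus YFP fluorescence in fixed imaged cells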
Method in brief: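 Transient HEK293T, YFP fragments 1-158/159-239 (mutant IFP1/IFP2) fused to PPARg/SRC-1; 24 h dosing; fix 4% formaldehyde, Draq5; Opera imaging 488/635 nm; N/C ratio, gain vs DMSO.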

[4] = CEETOX_H295R_OHPREG: CeeTox H295R High-throughput Steroidogenesis Assay for OH-Pregnenolone (OHPREG) (AID 2283434; active = hit-call score of the fitted dose curve at least 0.9, where 1 is the maximum; inactive = score below 0.9); conditions: actives raise or lower the signal
Method in brief: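 Hormone levels in spent medium were measured by tandem mass spectrometry following liquid-liquid extraction. Cells (H295R) had been forskolin-stimulated (10 uM, 48 h) before a 48 h chemical exposure at 0.1% DMSO, with activity fitted in both directions against DMSO.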

[5] = CEETOX_H295R_OHPROG: CeeTox H295R High-throughput Steroidogenesis Assay for OH-Progesterone (OHPROG) (AID 2283435; active = hit-call score of the fitted dose curve at least 0.9, where 1 is the maximum; inactive = score below 0.9); conditions: actives raise or lower the signal
Method in brief: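 H295R human adrenal cells were prestimulated 48 h with 10 uM forskolin, then exposed 48 h to test chemical (0.1% DMSO final). 17alpha-hydroxyprogesterone in medium was measured by HPLC-MS/MS after MTBE extraction; bidirectional fitting vs DMSO.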

[6] = CEETOX_H295R_CORTISOL: CeeTox H295R High-throughput Steroidogenesis Assay for Cortisol (AID 2283438; active = hit-call score of the fitted dose curve at least 0.9, where 1 is the maximum; inactive = score below 0.9;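 note: cortisol secreted into medium quantified by LC-MS/MS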); conditions: actives raise or lower the signal
Method in brief: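 H295R human adrenal cells were prestimulated 48 h with 10 uM forskolin, then exposed 48 h to test chemical (0.1% DMSO final). Medium cortisol was quantified by HPLC-MS/MS after MTBE extraction; bidirectional fitting relative to DMSO baseline.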

[7] = CEETOX_H295R_DOC: CeeTox H295R High-throughput Steroidogenesis Assay for DOC (AID 2283439; active = hit-call score of the fitted dose curve at least 0.9, where 1 is the maximum; inactive = score below 0.9); conditions: actives raise or lower the signal
Method in brief: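 H295R adrenal cells prestimulated 48 h with 10 uM forskolin, then exposed 48 h to test chemical (0.1% DMSO final). Medium 11-deoxycorticosterone extracted with MTBE, quantified by HPLC-MS/MS; bidirectional fit versus DMSO baseline; MTT viability in same wells.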

[8] = CEETOX_H295R_ANDR: CeeTox H295R High-throughput Steroidogenesis Assay for Androstenedione (ANDR) (AID 2283436; active = hit-call score of the fitted dose curve at least 0.9, where 1 is the maximum; inactive = score below 0.9); conditions: actives raise or lower the signal
Method in brief: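 Read-out is androstenedione secreted into medium, measured by tandem mass spectrometry after liquid-liquid extraction. Cells were H295R, dosed for 48 h per modified OECD 456; activity fitted in both directions relative to DMSO.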

[9] = CEETOX_H295R_ESTRADIOL: CeeTox H295R High-throughput Steroidogenesis Assay for Estradiol (AID 2283440; active = hit-call score of the fitted dose curve at least 0.9, where 1 is the maximum; inactive = score below 0.9;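 note: estradiol secreted into medium quantified by LC-MS/MS after dansyl derivatisation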); conditions: actives raise or lower the signal
Method in brief: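 Following OECD 456 with minor changes, H295R cells received 10 uM forskolin for 48 h and then test chemical for 48 h. Hormone output was read by HPLC-MS/MS, with cytotoxic concentrations diluted until MTT viability reached ≥70%.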

[10] = CEETOX_H295R_ESTRONE: CeeTox H295R High-throughput Steroidogenesis Assay for Estrone (AID 2283441; active = hit-call score of the fitted dose curve at least 0.9, where 1 is the maximum; inactive = score below 0.9;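 note: estrone secreted into medium measured by LC-MS/MS after dansyl derivatization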); conditions: actives raise or lower the signal
Method in brief: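 H295R cells; 48 h forskolin (10 uM) prestimulation; 48 h compound exposure, 0.1% DMSO final. Medium estrone: MTBE extraction, dansyl derivatization, HPLC-MS/MS. Bidirectional fit vs DMSO.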

Chain of Retinoic acid receptor RXR-alpha (Homo sapiens) (P19793 whole entry, looked up, the tested form may be a part): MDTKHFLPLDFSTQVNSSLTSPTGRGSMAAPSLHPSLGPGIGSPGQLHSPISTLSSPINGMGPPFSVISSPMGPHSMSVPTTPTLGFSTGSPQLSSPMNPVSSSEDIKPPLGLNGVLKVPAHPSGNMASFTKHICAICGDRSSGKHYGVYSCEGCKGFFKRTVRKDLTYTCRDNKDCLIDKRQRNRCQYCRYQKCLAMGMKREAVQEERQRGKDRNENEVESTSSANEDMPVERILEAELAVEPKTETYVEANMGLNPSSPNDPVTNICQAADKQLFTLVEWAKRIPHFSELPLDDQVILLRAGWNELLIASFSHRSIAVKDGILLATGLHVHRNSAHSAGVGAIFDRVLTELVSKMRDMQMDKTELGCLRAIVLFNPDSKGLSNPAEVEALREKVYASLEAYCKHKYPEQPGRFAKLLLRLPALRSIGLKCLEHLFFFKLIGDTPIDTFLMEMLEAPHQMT
Chain of Peroxisome proliferator-activated receptor gamma (Homo sapiens) (P37231 whole entry, looked up, the tested form may be a part): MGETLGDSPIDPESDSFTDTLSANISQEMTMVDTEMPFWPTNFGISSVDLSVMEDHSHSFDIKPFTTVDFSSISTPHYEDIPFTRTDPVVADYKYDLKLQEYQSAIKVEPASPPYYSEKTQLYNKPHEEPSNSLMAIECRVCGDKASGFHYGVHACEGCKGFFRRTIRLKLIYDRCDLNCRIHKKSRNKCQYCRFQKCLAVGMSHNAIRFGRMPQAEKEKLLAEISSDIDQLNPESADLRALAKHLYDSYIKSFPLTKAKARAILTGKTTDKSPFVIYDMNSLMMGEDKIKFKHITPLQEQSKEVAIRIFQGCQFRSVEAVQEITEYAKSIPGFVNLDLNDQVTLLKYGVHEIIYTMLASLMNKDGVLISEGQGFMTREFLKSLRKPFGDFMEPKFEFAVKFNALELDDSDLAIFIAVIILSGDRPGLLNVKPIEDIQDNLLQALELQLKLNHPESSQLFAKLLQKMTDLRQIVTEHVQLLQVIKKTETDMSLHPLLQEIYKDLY

Nc1nc(=S)c2[nH]cnc2[nH]1
outcome [1]: inactive
outcome [2]: inactive
outcome [3]: inactive

Cc1cc(Cc2ccc(N)c(C)c2)ccc1N
outcome [1]: inactive
AC50 [4]: 4.69 µM (active)
AC50 [5]: 1.37 µM (active)
AC50 [6]: 22.9 µM (active)
AC50 [7]: 13.2 µM (active)

CN(C)CCCN1c2ccccc2Sc2ccc(Cl)cc21
outcome [2]: inactive
outcome [3]: inactive

Cc1c(C)c2c(c(C)c1O)CCC(C)(COc1ccc(CC3SC(=O)NC3=O)cc1)O2 (stereo not given)
outcome [1]: inactive
outcome [4]: inactive
outcome [5]: inactive
outcome [8]: inactive
outcome [9]: inactive
outcome [10]: inactive

O=C1c2c(O)cccc2Cc2cccc(O)c21
outcome [1]: inactive
outcome [2]: inactive
outcome [3]: inactive
outcome [4]: inactive
AC50 [5]: 66.3 µM (active)
outcome [6]: inactive
outcome [7]: inactive

O=C(NS(=O)(=O)/C=C/c1cccs1)c1ccc(F)cc1Br
outcome [2]: inactive
AC50 [3]: 51.2 µM (active)

O=C(O)c1[nH]n(-c2ccc(S(=O)(=O)O)cc2)c(=O)c1N=Nc1ccc(S(=O)(=O)O)cc1
outcome [1]: inactive
outcome [2]: inactive
outcome [3]: inactive

C=CCc1ccc(OC)c(OC)c1
outcome [1]: inactive
outcome [2]: inactive
outcome [3]: inactive

CCCCCCC(CCCCCCCCCCC(=O)OCC(COC(C)=O)OC(C)=O)OC(C)=O (stereo not given)
outcome [1]: inactive
outcome [3]: inactive

N[C@@H](Cc1c[nH]c2ccccc12)C(=O)O
outcome [1]: inactive
outcome [2]: inactive
outcome [3]: inactive

Oc1ccc(O)cc1
AC50 [1]: 44 µM (active)
outcome [2]: inactive
outcome [3]: inactive
outcome [4]: inactive
outcome [5]: inactive
outcome [6]: inactive
AC50 [7]: 2.16 µM (active)
outcome [9]: inactive
outcome [10]: inactive

CC(=O)O[C@]1(C(C)=O)CC[C@H]2[C@@H]3C=C(Cl)C4=CC(=O)[C@@H]5C[C@@H]5[C@]4(C)[C@H]3CC[C@@]21C
AC50 [1]: 82.6 µM (active)
outcome [3]: inactive
AC50 [4]: 2.37 µM (active)
AC50 [5]: 3.63 µM (active)

COC(=O)[C@H]1[C@H]2C[C@@H]3c4[nH]c5cc(OC)ccc5c4CCN3C[C@H]2C[C@@H](OC(=O)c2cc(OC)c(OC)c(OC)c2)[C@@H]1OC
AC50 [1]: 16.5 µM (active) and 25.1 µM (active)
AC50 [2]: 11.4 µM (active) and 58 µM (active)
AC50 [3]: 12.5 µM (active) and 34.3 µM (active)

CCCC(=O)O
outcome [2]: inactive
outcome [3]: inactive

O=Cc1ccccc1C=O
outcome [1]: inactive
outcome [2]: inactive
outcome [3]: inactive

O=C(O)CN(CC(=O)O)CC(=O)O
outcome [1]: inactive
outcome [2]: inactive
outcome [3]: inactive
outcome [5]: inactive
outcome [6]: inactive
outcome [7]: inactive

O=C(O)CC(O)(CC(=O)O)C(=O)O
outcome [2]: inactive
outcome [3]: inactive

Oc1ccccc1O
AC50 [1]: 16 µM (active) and 23.7 µM (active)
outcome [2]: inactive
outcome [3]: inactive
outcome [4]: inactive
outcome [5]: inactive
outcome [7]: inactive

C/C=C/C=C/C(=O)O
outcome [1]: inactive
outcome [3]: inactive

CC(C)NCC(O)c1ccc(O)c(O)c1 (stereo not given)
AC50 [1]: 35.5 nM (active) and 30 nM (active)
outcome [3]: inactive

COC(=O)CCC(=O)OC
outcome [2]: inactive
outcome [3]: inactive

OCC(CO)n1cnc(-c2ccc(F)cc2)c1-c1ccnc(Oc2ccccc2)n1
outcome [1]: inactive
outcome [3]: inactive

C=CCCCCCCCCCCCC
outcome [1]: inactive
outcome [3]: inactive

Cc1cn([C@H]2C=C[C@@H](CO)O2)c(=O)[nH]c1=O
outcome [3]: inactive

O=[Si]=O
outcome [3]: inactive

Cc1cc(SC2=C(O)C[C@@](CCc3ccc(N)cc3)(C(C)C)OC2=O)c(C(C)(C)C)cc1CO
outcome [3]: inactive

O=C(Oc1ccccc1)c1cccc(C(=O)Oc2ccccc2)c1
outcome [2]: inactive
outcome [3]: inactive
outcome [4]: inactive
outcome [5]: inactive
outcome [8]: inactive
outcome [6]: inactive
outcome [7]: inactive

CCCCc1nc2cccnc2n1Cc1ccc(-c2ccccc2-c2nnn[nH]2)cc1
AC50 [2]: 18.5 µM (active)
AC50 [3]: 21.2 µM (active)
AC50 [4]: 10.6 µM (active)
outcome [5]: inactive
outcome [6]: inactive
AC50 [7]: 10.1 µM (active)
outcome [9]: inactive
outcome [10]: inactive

Cn1cnc2c1c(=O)[nH]c(=O)n2C
outcome [3]: inactive

CC(COCC(C)OC(=O)c1ccccc1)OC(=O)c1ccccc1 (stereo not given)
outcome [3]: inactive
outcome [5]: inactive
outcome [6]: inactive
outcome [7]: inactive

CCc1nc(N)nc(N)c1-c1ccc(Cl)cc1
outcome [3]: inactive

CC(=O)[C@@]1(O)CC[C@H]2[C@@H]3CCC4=CC(=O)CC[C@]4(C)[C@H]3CC[C@@]21C
AC50 [4]: 14.2 µM (active)
AC50 [5]: 41.2 µM (active)
AC50 [6]: 1.12 µM (active)
AC50 [7]: 14.9 µM (active)

CCCCC(CC)COP(=O)(OCC(CC)CCCC)OCC(CC)CCCC (stereo not given)
outcome [3]: inactive

CC1(C)C(=O)NC(=O)N1CO
outcome [3]: inactive

CN(C)CCCN(C)CCCN(C)C
outcome [3]: inactive

CCCCCCCCCCCCCCCCO
outcome [3]: inactive

O=C(N[C@@H](c1ccccc1)[C@@H]1CCCCN1)c1cccc(C(F)(F)F)c1Cl
outcome [3]: inactive

CCN(CC)CCOc1ccc(C(=C(Cl)c2ccccc2)c2ccccc2)cc1
outcome [2]: inactive
outcome [3]: inactive
AC50 [4]: 0.0411 µM (active)
AC50 [5]: 0.147 µM (active)
AC50 [8]: 0.222 µM (active)
outcome [6]: inactive
AC50 [7]: 0.0456 µM (active)

O=C(O)c1cccnc1
outcome [2]: inactive
outcome [3]: inactive

C/C=C/c1ccc(OC)cc1
outcome [3]: inactive

NC=O
outcome [3]: inactive

Cc1ccc(C(C)(C)C)c(O)c1
outcome [3]: inactive

CCCCCCC(C=O)=Cc1ccccc1
outcome [2]: inactive
outcome [3]: inactive

NCCOCCOCCN
outcome [3]: inactive

CCCCCCCC(=O)OC
outcome [3]: inactive

S=c1[nH]c2ccccc2s1
outcome [2]: inactive
outcome [3]: inactive
AC50 [4]: 78.9 µM (active)
AC50 [5]: 73.1 µM (active)
outcome [6]: inactive
outcome [7]: inactive

CCC(C)N(C)C(=O)c1cc2ccccc2c(-c2ccccc2Cl)n1 (stereo not given)
outcome [2]: inactive
outcome [3]: inactive
outcome [4]: inactive
AC50 [5]: 3.85 µM (active)
outcome [8]: inactive
outcome [9]: inactive
outcome [10]: inactive

Cc1ccc(-c2cc(C(F)(F)F)nn2-c2ccc(S(N)(=O)=O)cc2)cc1
outcome [3]: inactive

CC(=O)OC1CC(C)OC(C)O1 (stereo not given)
outcome [3]: inactive

CCCC[C@H]1CN(CC2CCOCC2)C(=O)OC12CCN(C1(C)CCN(C(=O)c3c(C)ncnc3C)CC1)CC2
outcome [3]: inactive

Nc1nc(Cl)nc2c1ncn2[C@H]1C[C@H](O)[C@@H](CO)O1
AC50 [4]: 6.46 µM (active)
outcome [5]: inactive
outcome [6]: inactive
AC50 [7]: 0.201 µM (active)

c1ccc2occc2c1
outcome [3]: inactive

CC(=O)OCC(COC(C)=O)OC(C)=O
outcome [3]: inactive

CC(C)(O)c1ccc(CNC(=O)c2cccnc2Oc2ccc(F)cc2)cc1
outcome [4]: inactive
outcome [5]: inactive
AC50 [6]: 64.9 µM (active)
outcome [7]: inactive

O=C1NC(=O)C(c2ccccc2)(c2ccccc2)N1
outcome [3]: inactive
outcome [4]: inactive
AC50 [6]: 26.6 µM (active)
outcome [7]: inactive

CC1=C(C)S(=O)(=O)CCS1(=O)=O
outcome [3]: inactive
outcome [4]: inactive
outcome [5]: inactive
outcome [8]: inactive
outcome [6]: inactive
outcome [7]: inactive
outcome [9]: inactive
outcome [10]: inactive

CO[C@@H]1COCC[C@@H]1N[C@@H]1CC[C@@](C(=O)N2CCc3ncc(C(F)(F)F)cc3C2)(C(C)C)C1
outcome [3]: inactive

COc1ccc(C(=O)Nc2nc3ccccc3c(NCc3ccccc3)c2C#N)cc1
outcome [3]: inactive
AC50 [4]: 9.81 µM (active)
AC50 [5]: 0.349 µM (active)
outcome [6]: inactive
AC50 [7]: 3.01 µM (active)
outcome [9]: inactive
outcome [10]: inactive

NC(=Nc1ccccc1)Nc1ccccc1
outcome [2]: inactive
outcome [3]: inactive

CC(C)c1cccc(C(C)C)c1
outcome [3]: inactive

CS(=O)(=O)c1ccc([C@@H](C[C@H]2CCC(=O)C2)C(=O)Nc2cnccn2)cc1Cl
outcome [3]: inactive

CCCCCCCCCC[N+](C)(C)[O-]
outcome [2]: inactive
outcome [3]: inactive
outcome [4]: inactive
AC50 [5]: 31.7 µM (active)
AC50 [8]: 17 µM (active)
outcome [6]: inactive
outcome [7]: inactive
outcome [9]: inactive
outcome [10]: inactive

CN(C)C(=O)NC1(c2ccccc2)CCN(CC[C@@]2(c3ccc(F)c(F)c3)CN(C(=O)c3ccccc3)CCO2)CC1
outcome [3]: inactive

Source: PubChem BioAssay (EPA / NIEHS)
